TDP1 cell CPT: growth inhibition of DT40 Tdp1-/-;hTDP1 cells with camptothecin (screen for TDP1 inhibitors); chicken DT40 Tdp1-/-;hTDP1 cells + 20 nM CPT, ATP luminescence, 48 h; Potency, µM (series often up to 46.2 µM), hits mostly inhibitors; 12% of 420,000 active; further: nearly all actives have a fitted effect of over 55% in size
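Chicken DT40 Tdp1-/- cells complemented with human TDP1, 400 cells/well, exposed to compounds plus 20 nM camptothecin for at least 48 h at 37 C; viability read as ATP content by CellTiter-Glo luminescence.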
KB-V1 cytotox: KB-V1 MDR subline cytotoxicity | KB-V1 MDR cells viability, CellTiter-Glo, 72 h | Potency, µM (titrated, usually from 46.1 µM), most hits filed as cytotoxic | 3.4% of 400,000 active; further: nearly all actives have a fitted effect of over 60% in size
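Cytotoxicity via CellTiter-Glo luminescence after 72 h compound exposure at 37 degrees C. Cells: drug-selected KB-V1 line, DMEM phenol-red free plus 10% FBS. Compounds tested at multiple concentrations; normalized data fitted to concentration-effect curves.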
KB-3-1 tox: kills parental KB-3-1 adenocarcinoma cells. Potency, µM (highest dose often 46.1 µM), most hits filed as cytotoxic. AID 1347075. 1.4% of 400,000 active. KB-3-1 viability, CellTiter-Glo ATP luminescence, 72 h; further: nearly all actives have a fitted effect of over 60% in size
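Using CellTiter-Glo luminescence, growth of non-resistant KB-3-1 adenocarcinoma cells is assessed 72 h after pin-tool compound addition at 37 °C. Normalized responses across the concentration series yield fitted curves.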
TDP1 cell noCPT: qHTS for Inhibitors of human tyrosyl-DNA phosphodiesterase 1 (TDP1): qHTS in cells in absence of CPT | Potency, µM (series often up to 46.2 µM), actives largely listed as inhibitors | 15% of 420,000 active | DT40 Tdp1-/- hTDP1 cells, no CPT, ATP luminescence, 48 h; further: nearly all actives have a fitted effect of over 55% in size
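Readout: luminescence from CellTiter-Glo after 30 min in the dark at RT. Cells: DT40 Tdp1-/- with stable hTDP1, 400/well. Exposure: compounds alone, ≥48 hr, 37 °C.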
HT1080 IDH1KD tx: HT-1080 IDH1 knockdown cell toxicity (counter line); HT-1080 IDH1 knockdown viability, ATP luminescence, 48 h; 2% of 360,000 active; AID 686971; Potency, µM (doses to about 46.1 µM), usual class: cytotoxic
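Luminescent ATP read-out (CellTiter-Glo, 10 min at room temperature) after 48 h compound exposure at 37 °C gave viability of IDH1-knockdown HT-1080 cells. Activity was normalised to DMSO and cell-free wells, then fitted as concentration-response curves.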
HT1080NT lethal: kills 2HG-producing HT-1080-NT fibrosarcoma cells; 1.6% of 360,000 active; Potency, µM (titrated, usually from 46.1 µM), most hits filed as cytotoxic; HT-1080-NT fibrosarcoma viability, CellTiter-Glo ATP luminescence, 48 h; AID 686970;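 further: NT is the 2HG producing partner of a matched IDH1 knockdown line; nearly all actives have a fitted effect of over 55% in size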
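Read-out is CellTiter-Glo luminescence after 10 minutes at room temperature, following 48 hours' compound treatment of HT-1080-NT cells (750 cells/well, RPMI, 5% FBS, 37 degrees C).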
A number is an active result; . = inactive; ? = inconclusive; / = no result given; [ ] = remark or other dose. Most compounds without a hit are left out; they make up all but 19% or so of the library. The call rests on the fitted dose curve; in most records, active means well fitted curve in the direction sought with a large enough effect; inconclusive means small, poorly fitted or top-dose-only effect, or another doubt; inactive means no such curve, though single readings can be large; an effect the other way counts as inactive or inconclusive.

SMILES | TDP1 cell CPT | KB-V1 cytotox | KB-3-1 tox | TDP1 cell noCPT | HT1080 IDH1KD tx | HT1080NT lethal
NNC(=O)CNC(c1ccccc1)c1cc(Br)ccc1NC(=O)CCN1CCOCC1 (configuration not stated) | 23µM | . | . | 13µM | . | .
Cc1ccc(C(O)c2ncc(-c3cccc4ccccc34)[nH]2)cc1F (configuration not stated) | ? | . | . | ? | ? | .
Cc1ccc(S(=O)(=O)N2CCC(C(=O)N(C)C3CCS(=O)(=O)C3)CC2)cc1 (configuration not stated) | 23.1µM | . | . | ? | . | .
O=C(c1cc2ccccc2o1)N1CCN(Cc2nc3ccccc3s2)CC1 | . | . | . | ? | . | .
O=C(NCc1cccs1)c1nc2c(nnn2Cc2ccc(F)cc2)c(=O)[nH]1 | ? | 23µM | . | . | ? | .
O=C(Nc1cccc(C(F)(F)F)c1)c1cccnc1NCCc1ccccc1 | ? | ? | ? | 16µM | ? | ?
CNC(=O)C1Cc2c(-c3ccc(Cl)cc3)ccnc2O1 (configuration not stated) | . | . | . | ? | . | ?
O=C(NCc1ccc2c(c1)OCO2)c1ccco1 | . | . | . | . | . | .
COc1cc2c(cc1OC)CN(C1CCC(C(C)(C)C)CC1)CC2 (configuration not stated) | ? | . | ? | 21µM | . | .
COC(=O)C1C(=O)c2c([nH]c(C(=O)OCC3CCCO3)c2C)CC1C (configuration not stated) | 16µM | . | . | . | . | .
CCOC(=O)c1sc2nc(NC(=O)COc3ccccc3)sc2c1C | ? | . | . | 18µM | . | .
COc1ccc(CN2CCN(Cc3nc4ccccc4s3)CC2CCO)c(C)c1C (configuration not stated) | ? | . | ? | 15µM | ? | ?
Cc1cc(-c2onc(C)c2C(=O)N/N=C/c2ccccc2)no1 | . | . | . | . | . | .
Cc1ccc(C)c(NC(=O)N2CCN(C(=O)c3nsc4ccccc34)CC2)c1 | ? | . | . | 18.4µM | / | /
O=C(CCNc1ccc(Cl)c(C(F)(F)F)c1)c1ccco1 | 7.31µM | . | . | 9.2µM | . | .
CCc1cccc(NC(=O)C2CCN(S(=O)(=O)c3ccc4c(c3)NC(=O)CO4)CC2)c1 | ? | . | . | ? | . | .
Cc1cc(C(=O)N2CC=C(c3ccccc3)CC2)c2ccccc2n1 | 0.581µM | 1.46µM | ? | 0.92µM | 1.64µM | ?
Cc1cccc(N2C(=O)C(CC(=O)Nc3cccc(F)c3)N(Cc3cccs3)C2=O)c1 (configuration not stated) | ? | / | / | 18.4µM | / | /
CCC(=O)NC(=S)NNC(=O)COc1ccc(Br)cc1 | . | . | . | . | . | .
C[C@@H]1CN([C@H](C)CO)C(=O)c2cc(NS(=O)(=O)c3cccs3)ccc2O[C@H]1CN(C)Cc1ccccc1 | ? | . | . | ? | . | .
Cc1cccc(NC(=O)C2CCCN(S(=O)(=O)c3ccc4[nH]c(=O)ccc4c3)C2)c1 (configuration not stated) | . | . | . | . | . | .
CCCc1cc(=O)[nH]c(SCc2cc(C(=O)OC)c(C)o2)n1 | . | . | . | . | . | .
Cn1nccc1C(=O)N1CCC(Cc2ccccc2)CC1 | ? | . | . | ? | . | .
CCOC(=O)N1CCN(C(=O)c2sc3nc(-c4ccc(F)cc4)cn3c2C)CC1 | ? | 7.3µM | . | ? | . | .
O=c1c2oc3ccccc3c2n(Cc2cccc(F)c2)c(=O)n1Cc1ccco1 | ? | . | . | ? | / | /
SMILES | TDP1 cell CPT | KB-V1 cytotox | KB-3-1 tox | TDP1 cell noCPT | HT1080 IDH1KD tx | HT1080NT lethal
CN(C)c1ccc2c(c1)OC(N)=C(C#N)C2c1cccc(F)c1 (configuration not stated) | 0.021µM | ? | ? | 0.021µM | 0.22µM | 0.18µM
Cc1ccc(C(N)=Nc2ccccc2)cc1 | . | . | . | . | . | .
COCCn1c(=NC(=O)CSC(C)=O)sc2cc(F)ccc21 | 20.6µM | ? | . | 23.1µM | .[9.24 µM] | .
Cc1ccc(-c2nnc(SCC(=O)N3CCc4ccccc43)o2)cc1 | . | . | . | . | / | /
COc1ccc(-c2nc3cnccn3c2Nc2ccc3c(c2)OCO3)cc1 | ? | ? | ? | ? | . | .
COc1ccc(NC(=O)CCNS(=O)(=O)c2cccc3nonc23)c(OC)c1 | . | . | . | . | . | .
OCCCn1c(-c2ccccc2)csc1=Nc1ccccc1 | 23.1µM | ? | . | 16.4µM | . | .
CCCCCc1cc(=O)oc2c(C(CCN3CCCC3)c3ccc(N(C)C)cc3)c(OC)cc(OC)c12 (configuration not stated) | 14.6µM | . | ? | 8.2µM | . | .
O=C(OCC(=O)N1CCN(C(=O)c2ccco2)CC1)c1ccccc1OCc1ccc(Cl)cc1 | 16µM | . | . | 23µM | . | .
O=C(NC(=S)Nc1ccc(Oc2ccccc2)cc1)c1ccc(Cl)cc1 | ? | ? | . | 23µM | .[9.24 µM] | ?
Cc1ccc(NC(=O)C2CCC(CNC(=O)[C@@H]3Cc4ccccc4CN3)CC2)c(C)c1 (some centres not stated) | . | . | . | . | . | .
Cc1ccc(S(=O)(=O)N2CCC(C(=O)Nc3ccncc3)CC2)cc1 | ? | . | . | ? | . | .
COc1ccc(NS(=O)(=O)c2ccc(N3CCCCC3)c(NC(=O)C(C)NC(N)=O)c2)cc1 (configuration not stated) | ? | / | / | ? | . | .
Cc1ccc(OCc2cc(=O)n3cc(C)sc3n2)c(NC(=O)c2ccco2)c1 | . | / | / | ? | / | /
O=C(c1ccc(S(=O)(=O)Cc2ccccc2F)c([N+](=O)[O-])c1)N1CCCCCC1 | ? | ? | . | 23.1µM | ? | .
O=c1[nH]c(=O)n([C@H]2C[C@H](O)[C@@H](CO)O2)cc1F | 3.3µM | ? | ? | 0.037µM | 0.73µM | 0.46µM
COCCNc1nc(NCCNC(C)=O)c2sc(-c3ccccc3)cc2n1 | ? | . | . | ? | ? | ?

Bioassay records (PubChem BioAssay)
